From PubChem
Only some compounds are listed: those with a hit (about 3.4% of all), similar ones and a draw of the others.
PLK1 PBD inh: inhibitors of human PLK1 polo-box domain binding | Plk1 PBD binding of FITC phosphopeptide, fluorescence polarization | Potency, µM, hits mostly inhibitors | P53350 | AID 720504 | 360,000 tested, 2.8% active; note: series mostly up to about 57 µM; nearly all actives have a fitted effect of over 65% in size
GCN5L2 inh: inhibitors of human GCN5L2 histone acetyltransferase; GCN5L2 HAT assay, ThioGlo1 CoA-SH fluorescence; Potency, µM (series often up to 58.9 µM), actives largely listed as inhibitors; 390,000 tested, 0.21% active
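Enzyme at 20nM final was mixed with library compounds for 15 min at room temperature. Peptide H3(1-25) at 75uM, acetyl-CoA at 70uM and ThioGlo1 at 50uM were then added. Plates were read immediately and after 20 min (Ex340nm/Em540nm).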
GLS inhibitor: inhibitors of human glutaminase (GLS). O94925. GLS enzymatic activity, qHTS titration. Potency, µM (series often up to 45.5 µM), actives largely listed as inhibitors. 410,000 tested, 0.21% active. AID 624170
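hKGA; 45 mM KH2PO4 pH 8.2 + 0.02% Tween-20; cpd via pin tool; 1 mM Gln soln; GluOx/HRP/Amplex Red; RT 30 min; fluor. t0 & final.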
VDR inhibitor: vitamin D3 receptor (human) inhibition. Potency, µM, hits mostly inhibitors. VDR-SRC2-3 peptide fluorescence polarization, 2 h. 400,000 tested, 0.93% active
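Fluorescence polarization assay of small-molecule disruption of VDR binding to coregulator peptide SRC2-3. Compounds and controls pin-transferred, then read after 2 h incubation at ambient room temperature.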
Mito fusion yeast: mitochondrial division inhibition or fusion activation; S. cerevisiae fusion-defective mutant growth rescue, CellTiterGlo 48 h; Potency, µM (doses to about 46.1 µM), actives largely listed as activators; 320,000 tested, 0.23% active; AID 485298; note: nearly all actives have a fitted effect of over 45% in size
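Luminescent cell viability in 1536-well qHTS format served as the measure of rescued growth in ts fusion-mutant S. cerevisiae cultured on non-fermentable YPEG for 48 hours at 37C.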
PKM2 act: activators of human pyruvate kinase M2. P14618. purified PKM2, Kinase-Glo ATP luminescence, activation; response scale: 0% is enzyme alone, no compound. Potency, µM (series often up to 57.5 µM), usual class: activators. 260,000 tested, 0.34% active. AID 1631; note: nearly all actives have a fitted effect of over 55% in size
Target sequence (P14618 whole entry, looked up): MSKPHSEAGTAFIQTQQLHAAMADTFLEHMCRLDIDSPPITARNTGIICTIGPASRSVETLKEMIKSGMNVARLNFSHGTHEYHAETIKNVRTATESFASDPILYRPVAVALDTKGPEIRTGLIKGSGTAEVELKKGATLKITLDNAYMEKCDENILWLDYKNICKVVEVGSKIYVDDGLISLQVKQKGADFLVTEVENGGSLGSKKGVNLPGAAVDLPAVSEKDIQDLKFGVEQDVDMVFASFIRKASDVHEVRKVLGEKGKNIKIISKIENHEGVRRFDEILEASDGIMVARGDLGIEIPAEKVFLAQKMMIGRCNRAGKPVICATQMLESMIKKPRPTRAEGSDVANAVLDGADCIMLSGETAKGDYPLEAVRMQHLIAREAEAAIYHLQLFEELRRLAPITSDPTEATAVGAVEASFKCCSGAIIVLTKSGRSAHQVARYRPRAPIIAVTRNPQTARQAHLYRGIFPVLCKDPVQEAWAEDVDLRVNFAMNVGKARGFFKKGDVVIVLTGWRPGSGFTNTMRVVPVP
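hPK-M2, >95% pure; 0.1 mM ADP / 0.5 mM PEP final; imidazole pH7.2 buffer w/ 7 mM MgCl2, 50 mM KCl; 1 h RT; Kinase-Glo lum. Intermediate enzyme activity for dual inhibitor/activator qHTS.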
Each line names hits and unclear results; the compound was inactive in the other large screens. Calls come from the whole dose curve; as a rule, active = well fitted curve in the direction sought with a large enough effect; inconclusive = small, poorly fitted or top-dose-only effect, or another doubt; inactive = no such curve, though single readings can be large; an effect the other way counts as inactive or inconclusive.

COc1ccc(N2CC(C(=O)OCC(=O)c3ccc(C)cc3)CC2=O)cc1 (stereo not drawn)	none
CS(=O)(=O)n1nc(OC(=O)c2cccc3ccccc23)cc1N	none
Cc1ccc2nc3cc([N+](=O)[O-])cc([N+](=O)[O-])c3cc2c1	PLK1 PBD inh 0.95µM
O=C(CN1C(=O)NC2(CCCC2)C1=O)NCc1ccc(Cl)cc1	none (no result: Mito fusion yeast, PKM2 act)
COc1ccccc1/C=N/NC(=O)c1ccc(-c2ccccc2)cc1	PLK1 PBD inh 30µM
CC(NCc1ccc2c(c1)n(C)c(=O)n2C)c1ccccc1 (stereo not drawn)	none (no result: PLK1 PBD inh, Mito fusion yeast, PKM2 act)
COc1ccc(C2/C(=C(/O)c3ccc(F)cc3)C(=O)C(=O)N2c2ccccn2)cc1OC (stereo not drawn)	PLK1 PBD inh 12µM, GLS inhibitor inconclusive, VDR inhibitor inconclusive
C=CCOc1c(CNc2ccc3[nH]c(=O)[nH]c3c2)cccc1OC	PLK1 PBD inh 27µM
COc1ccc(NC(=O)N2CCc3nc(COc4ccccc4)c4c(c3C2)CO[C@@H](C)C4)cc1	none (no result: PLK1 PBD inh, GCN5L2 inh, GLS inhibitor, VDR inhibitor, Mito fusion yeast)
OC(COC(c1ccc(F)cc1)c1ccc(F)cc1)CN1CCCC(C(F)(F)F)C1 (stereo not drawn)	none (no result: PKM2 act)
CCOc1ccc(CN2CCC(C(=O)Nc3cccc(-c4ccn[nH]4)c3)CC2)cc1Cl	none (no result: PKM2 act)
COc1cccc(CN2CCN(C(=O)c3ccc(-c4ccccc4)cc3)CC2)c1OC	PLK1 PBD inh 29.9µM
Cc1ccc(S(=O)(=O)c2[nH]c(-c3ccccc3)nc2SCC(=O)O)cc1	none (no result: PLK1 PBD inh, Mito fusion yeast, PKM2 act)
C=CCNC(=O)CCCOc1cc(C)ccc1C	PLK1 PBD inh 27µM
Nc1[nH]c(C(=O)c2ccccc2)c(-c2ccccc2Br)c1C(=O)NCCc1ccc(Cl)cc1Cl	none (no result: GCN5L2 inh, VDR inhibitor, Mito fusion yeast, PKM2 act)
Cc1cccc(N2CCN(C(=O)c3ccc(NC4=NC5CS(=O)(=O)CC5S4)cc3)CC2C)c1 (stereo not drawn)	PLK1 PBD inh 23.8µM (no result: PKM2 act)
C/C=C/C=C/C(=O)[C@@H]1[C@@H]([C@]2(C)OC(=O)C(C)=C2O)[C@H]2/C(=C(O)/C=C/C=C/C)C(=O)[C@]1(C)C(=O)C2(C)O (stereo partly drawn)	PLK1 PBD inh inconclusive, GLS inhibitor 10µM, VDR inhibitor inconclusive
O=C(O)c1[nH]c2ccccc2c1C(c1cc(Br)ccc1O)c1c(C(=O)O)[nH]c2ccccc12	PLK1 PBD inh 17µM, GCN5L2 inh inconclusive, VDR inhibitor inconclusive
CC(=O)Sc1nc(-c2ccccc2)[nH]c1S(=O)(=O)c1ccc(C)cc1	PLK1 PBD inh 3µM, GLS inhibitor inconclusive, VDR inhibitor inconclusive
Cc1ccc(Nc2nnc(-c3ccc4c(c3)OCO4)o2)c(C)c1	PLK1 PBD inh 21µM, VDR inhibitor inconclusive
COC(=O)c1cccc(Cn2nc(C)c([N+](=O)[O-])c2C)c1	PLK1 PBD inh 21.2µM
Cc1cc(N2CCN(S(=O)(=O)c3ccc4ccccc4c3)CC2)n2ncnc2n1	PKM2 act 18µM
CCC(C)C(C(=O)OCC[N+](C)(CC)CC)c1ccccc1 (stereo not drawn)	none (no result: PLK1 PBD inh, GCN5L2 inh, VDR inhibitor, Mito fusion yeast, PKM2 act)
COc1ccc2c(CC(=O)N3CCc4ccccc43)coc2c1	none
Nc1n[nH]c(=S)n1-c1ccc(Cl)cc1	PLK1 PBD inh 12µM, GCN5L2 inh inconclusive, VDR inhibitor inconclusive
COC(=O)N1C(C2CC2)=Cc2ccccc2C1CC(C)=O (stereo not drawn)	none (no result: PLK1 PBD inh, GCN5L2 inh, GLS inhibitor, Mito fusion yeast)
S=c1[nH]nc(-c2ccc(Cl)cc2)n1-c1ccc(Cl)cc1	PLK1 PBD inh inconclusive
O=C(O)c1ccc(N2C(=O)/C(=C/c3ccc(-c4ccc([N+](=O)[O-])cc4)o3)C=C2c2ccccc2)cc1	PLK1 PBD inh 11.9µM, GLS inhibitor inconclusive, VDR inhibitor inconclusive, PKM2 act inconclusive
CCOC(=S)N/C(=N\S(=O)(=O)c1ccc(C)cc1)c1ccccc1	PLK1 PBD inh 23.8µM
O=C(COc1cccc2ccccc12)N/N=C/C=C/c1ccccc1	none
Cc1ccccc1OC(=O)n1c(=S)oc2cc(Cl)ccc21	PLK1 PBD inh 13µM
COc1ccc(NC(=S)NCCCCCC(=O)C[N+](=O)[O-])cc1	PLK1 PBD inh 23.8µM, VDR inhibitor inconclusive
CS(=O)(=O)n1nc(OC(=O)c2cc(Br)ccc2Cl)cc1N	PLK1 PBD inh 11µM, VDR inhibitor inconclusive
